Ten compounds from PubChem BioAssay (EPA / NIEHS) can be followed below.

The nature of experiment [1]: CPHEA_Stoker_NIS_Cytotoxicity: Cytotoxicity Assessment for CPHEA's Radioactive Iodide Uptake (RAIU) Assay for Sodium/Iodide Symporter (NIS) Inhibition, Stoker and Laws Labs (AID 2283897). The essentials:
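CellTiter-Glo ATP luminescence gauged viability in HEK293T cells expressing human NIS after 2 h chemical exposure. Concentrations ran 0.001–100 uM in 0.5% DMSO; DMSO served as baseline for the loss-of-signal fit.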

Experiment [2] relates to Sodium/Iodide Symporter (NIS), SLC5A5 (gene 6528). As to the kind of experiment: CPHEA_Stoker_NIS_Inhibition_RAIU: CPHEA's Radioactive Iodide Uptake (RAIU) Assay for Sodium/Iodide Symporter (NIS) Inhibition, Stoker and Laws Labs (AID 2283841). The essentials: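 Iodide uptake read as CPM of intracellular 125I (final 329 pM) after 2 h room-temperature exposure in HEPES-buffered HBSS, pH 7.4. Human NIS-expressing HEK293T cells; six concentrations 0.001–100 uM, 0.5% DMSO, normalised to DMSO wells.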

Experiment [3] addresses Peroxisome proliferator-activated receptor gamma (Homo sapiens) (UniProt P37231). As to the kind of experiment: ATG_hPPARg_XSP2: Attagene TRANS-FACTORIAL Multi-Species (XSP2) HepG2 Assay for human Peroxisome Proliferator-activated Receptor gamma (PPARg) (AID 2283829).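 Note: actives raise reporter mRNA above DMSO so AC50 reflects PPARg activation.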 In short, it runs like this: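 HepG2 cells transiently transfected with multiplexed GAL4-UAS reporter units for chimeric NR-Gal4 receptors, dosed 24 h. Reporter mRNA quantified by RT-PCR, 6-FAM labeling, HpaI digestion and capillary electrophoresis; gain-of-signal fitted against DMSO baseline.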

For experiment [4], the target named is mouse Peroxisome Proliferator-activated Receptor gamma (PPARg), Pparg (gene 19016) (UniProt P37238). As to the kind of experiment: ATG_mPPARg_XSP2: Attagene TRANS-FACTORIAL Multi-Species (XSP2) HepG2 Assay for mouse Peroxisome Proliferator-activated Receptor gamma (PPARg) (AID 2283830).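 Note: hits are gains in reporter mRNA above DMSO so AC50 marks activation.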 The essentials: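 Multiplexed TRANS reporter readout: after 24 h chemical exposure of transfected HepG2 cells (with 3 nM 6-alpha-fluorotestosterone, 1.5 nM norgestrel present), RNA reverse-transcribed, amplified, 6-FAM-labelled and resolved by capillary electrophoresis; mouse PPARg-Gal4 induction scored against DMSO.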
Chain of mouse Peroxisome Proliferator-activated Receptor gamma (PPARg), Pparg (gene 19016) (P37238 whole entry, looked up, the tested form may be a part): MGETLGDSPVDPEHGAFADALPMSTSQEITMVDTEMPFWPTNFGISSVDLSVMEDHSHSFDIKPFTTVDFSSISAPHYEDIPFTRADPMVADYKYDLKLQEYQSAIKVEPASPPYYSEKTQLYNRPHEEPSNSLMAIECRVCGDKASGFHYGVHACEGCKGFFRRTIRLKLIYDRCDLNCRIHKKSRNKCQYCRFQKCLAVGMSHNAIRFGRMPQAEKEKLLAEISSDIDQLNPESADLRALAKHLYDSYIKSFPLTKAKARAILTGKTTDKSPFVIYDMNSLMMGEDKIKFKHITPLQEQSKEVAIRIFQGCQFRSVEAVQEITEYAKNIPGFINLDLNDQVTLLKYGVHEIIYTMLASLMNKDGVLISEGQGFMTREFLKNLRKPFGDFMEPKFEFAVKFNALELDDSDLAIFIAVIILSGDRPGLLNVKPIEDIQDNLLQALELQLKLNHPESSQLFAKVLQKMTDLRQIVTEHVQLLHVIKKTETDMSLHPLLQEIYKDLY

The target of experiment [5] is Nuclear receptor subfamily 1 group I member 2 (Mus musculus) (UniProt O54915). Put plainly: ATG_mPXR_XSP2: Attagene TRANS-FACTORIAL Multi-Species (XSP1) HepG2 Assay for mouse Pregnane X Receptor (PXR) (AID 2283831). In short, it runs like this:
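HepG2 cells transiently transfected with GAL4-UAS reporter units expressing chimeric NR-GAL4 proteins; reporter mRNA measured 24 h after dosing by RT-PCR with 6-FAM labelling and capillary electrophoresis, gain of signal relative to DMSO.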

Experiment [6] has as its system zebrafish Peroxisome Proliferator-activated Receptor gamma (PPARg), gene 557037. As to the kind of experiment: ATG_zfPPARg_XSP2: Attagene TRANS-FACTORIAL Multi-Species (XSP2) HepG2 Assay for zebrafish Peroxisome Proliferator-activated Receptor gamma (PPARg) (AID 2283833).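 Note: actives increase reporter signal over DMSO so AC50 reflects activation.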 The essentials:
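HepG2 cells transiently transfected with GAL4-UAS reporter units expressing a zebrafish PPARg–GAL4 chimera; compound exposure 24 h. Reporter mRNA quantified by RT-PCR with fluorescent labelling and capillary electrophoresis; gain of signal fitted relative to DMSO baseline.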

Experiment [7] relates to turtle Thyroid Hormone Receptor, alpha (TRa), gene 101949057. As to the kind of experiment: ATG_trTRa_XSP2: Attagene TRANS-FACTORIAL Multi-Species (XSP1) HepG2 Assay for turtle Thyroid Hormone Receptor, alpha (TRa) (AID 2283834).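 Note: hits raise reporter mRNA over the DMSO baseline so AC50 marks activators.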 In short, it runs like this:
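HepG2 cells transiently transfected with multiplexed GAL4-UAS reporter units expressing chimeric NR-Gal4 proteins were dosed for 24 hours. Reporter mRNA was quantified by RT-PCR with 6-FAM labelling and capillary electrophoresis, gain of signal scored against DMSO.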

Experiment [8] concerns the target zebrafish Thyroid Hormone Receptor beta (TRb), thrb (gene 30607) (UniProt Q9PVE4). As to the kind of experiment: ATG_zfTRb_XSP2: Attagene TRANS-FACTORIAL Multi-Species (XSP1) HepG2 Assay for zebrafish Thyroid Hormone Receptor beta (TRb) (AID 2283836). The essentials:
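Reporter transcripts measured by RT-PCR, 6-FAM labelling, HpaI digestion and capillary electrophoresis after 24 h chemical exposure. Human HepG2 cells carry an exogenous zebrafish TRb-GAL4 chimera; medium included 3 nM 6-alpha-fluorotestosterone plus 1.5 nM norgestrel.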

For experiment [9], the target named is human Thyroid hormone Receptor alpha (TRa), THRA (gene 7067) (UniProt P10827). As to the kind of experiment: ATG_hTRa_XSP2: Attagene TRANS-FACTORIAL Multi-Species (XSP2) HepG2 Assay for human Thyroid hormone Receptor alpha (TRa) (AID 2283838). The essentials:
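Reporter transcripts were read by RT-PCR with fluorescent primer extension, HpaI digestion and capillary electrophoresis. These came from HepG2 cells carrying multiplexed TRa-Gal4 TRANS constructs, harvested 24 hours after dosing. The medium also held 6-alpha-fluorotestosterone (3 nM) and norgestrel (1.5 nM), and increases were fitted against DMSO.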

In experiment [10] the target is frog Thyroid hormone Receptor alpha (TRa), thra-a (gene 397942) (UniProt P15204). Put plainly: ATG_frTRa_XSP2: Attagene TRANS-FACTORIAL Multi-Species (XSP2) HepG2 Assay for frog Thyroid hormone Receptor alpha (TRa) (AID 2283839). The essentials: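 HepG2 cells transiently transfected with multiplexed GAL4-UAS reporter units expressing chimeric frog TRα-Gal4; reporter mRNA read 24 h after dosing by RT-PCR, FAM-labelled primer extension, HpaI digest and capillary electrophoresis. Gain of signal fitted versus DMSO.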
Chain of frog Thyroid hormone Receptor alpha (TRa), thra-a (gene 397942) (P15204 whole entry, looked up, the tested form may be a part): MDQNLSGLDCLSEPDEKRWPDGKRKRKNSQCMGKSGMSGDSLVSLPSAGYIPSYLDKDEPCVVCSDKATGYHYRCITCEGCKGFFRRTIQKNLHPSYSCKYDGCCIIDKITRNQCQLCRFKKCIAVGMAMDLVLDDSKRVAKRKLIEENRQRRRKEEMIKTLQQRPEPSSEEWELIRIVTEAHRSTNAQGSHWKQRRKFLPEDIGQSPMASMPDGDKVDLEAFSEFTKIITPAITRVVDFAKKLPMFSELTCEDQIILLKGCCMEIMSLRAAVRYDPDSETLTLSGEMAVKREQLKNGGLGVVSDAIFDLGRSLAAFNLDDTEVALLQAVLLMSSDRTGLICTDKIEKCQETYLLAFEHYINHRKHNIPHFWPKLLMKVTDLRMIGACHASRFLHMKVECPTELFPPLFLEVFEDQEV

Experiment [11] deals with zebrafish Thyroid Hormone Receptor alpha (TRa), thraa (gene 30670) (UniProt Q98867). Put plainly: ATG_zfTRa_XSP2: Attagene TRANS-FACTORIAL Multi-Species (XSP1) HepG2 Assay for zebrafish Thyroid Hormone Receptor alpha (TRa) (AID 2283832).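 Note: actives raise zebrafish TRa-Gal4 reporter transcript above DMSO baseline.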 In short, it runs like this: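 Chimeric zebrafish TRa-Gal4 activity read in transfected human HepG2 as GAL4-UAS reporter transcripts, 24 h post-dose, via RT-PCR with labeled primer extension and capillary electrophoresis. Medium also carries 3 nM 6-alpha-fluorotestosterone and 1.5 nM norgestrel; DMSO baseline.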
Chain of zebrafish Thyroid Hormone Receptor alpha (TRa), thraa (gene 30670) (Q98867 whole entry, looked up, the tested form may be a part): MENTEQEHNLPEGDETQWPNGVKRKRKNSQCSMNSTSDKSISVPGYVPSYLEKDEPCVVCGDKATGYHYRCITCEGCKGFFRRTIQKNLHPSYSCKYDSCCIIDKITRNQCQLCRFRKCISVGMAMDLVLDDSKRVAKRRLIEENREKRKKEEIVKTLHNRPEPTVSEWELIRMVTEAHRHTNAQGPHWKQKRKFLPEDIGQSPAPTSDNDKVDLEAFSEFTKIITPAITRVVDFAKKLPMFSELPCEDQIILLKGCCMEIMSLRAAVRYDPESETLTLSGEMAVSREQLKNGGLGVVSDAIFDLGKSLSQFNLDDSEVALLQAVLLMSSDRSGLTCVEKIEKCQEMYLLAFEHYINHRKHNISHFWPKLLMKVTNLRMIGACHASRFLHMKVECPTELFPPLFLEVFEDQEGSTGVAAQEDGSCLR

Experiment [12] is described as follows: ATG_M_61_XSP2: Attagene TRANS-FACTORIAL Multi-Species (XSP2) HepG2 Assay for M61 Transcription Factor (Internal Marker) (AID 2283835; active = hit-call score of the fitted dose curve at least 0.9, where 1 is the maximum; inactive = score below 0.9;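 note: reporter mRNA of an internal background marker read by RT-PCR and capillary electrophoresis; active means a rise in signal above the DMSO baseline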). The essentials:
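Transient MRTU transfection of human HepG2; 24 h chemical dosing with 3 nM 6-alpha-fluorotestosterone + 1.5 nM norgestrel added for AR stimulation. RNA isolated, RT, PCR, FAM-labelled, HpaI cut, CE read. Positive direction vs DMSO.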

A short description of experiment [13]: CEETOX_H295R_11DCORT_noMTC: CeeTox H295R High-throughput Steroidogenesis Assay for 11-Deoxycortisol (11DCORT), maximum tolerated concentration (MTC) filtered results only (AID 2283911; active = hit-call score of the fitted dose curve at least 0.9, where 1 is the maximum; inactive = score below 0.9). Conditions: actives raise or lower the signal. The essentials: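 HPLC-MS/MS read-out of 11-deoxycortisol after MTBE extraction of H295R medium. Cells: forskolin 10 uM pre-stimulation 48 h, chemical 48 h, 0.1% DMSO final. Bidirectional fit vs DMSO baseline; no MTC filtering.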

Experiment [14] can be described thus: CEETOX_H295R_OHPREG_noMTC: CeeTox H295R High-throughput Steroidogenesis Assay for OH-Pregnenolone (OHPREG), maximum tolerated concentration (MTC) filtered results only (AID 2283912; active = hit-call score of the fitted dose curve at least 0.9, where 1 is the maximum; inactive = score below 0.9). Conditions: actives raise or lower the signal. The essentials:
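H295R; 10 uM forskolin 48 h pre-stim; test cpd in DMSO (0.1% final) 48 h; media MTBE-extracted, HPLC-MS/MS for OH-pregnenolone; bidirectional fit vs DMSO; no MTC (MTT) filtering.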

Experiment [15] can be described thus: CEETOX_H295R_OHPROG_noMTC: CeeTox H295R High-throughput Steroidogenesis Assay for OH-Progesterone (OHPROG), maximum tolerated concentration (MTC) filtered results only (AID 2283914; active = hit-call score of the fitted dose curve at least 0.9, where 1 is the maximum; inactive = score below 0.9). Conditions: actives raise or lower the signal. The essentials:
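Medium hormone measured by reverse-phase C18 HPLC with positive electrospray MS/MS after MTBE liquid-liquid extraction. Cells had 48 h forskolin (10 uM) prestimulation, then 48 h chemical dosing. Gain or loss of signal fitted relative to DMSO baseline.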

A short description of experiment [16]: CEETOX_H295R_CORTISOL_noMTC: CeeTox H295R High-throughput Steroidogenesis Assay for Cortisol, maximum tolerated concentration (MTC) filtered results only (AID 2283916; active = hit-call score of the fitted dose curve at least 0.9, where 1 is the maximum; inactive = score below 0.9). Conditions: actives raise or lower the signal. In short, it runs like this: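 H295R human adrenal cells prestimulated 48 h with 10 uM forskolin, then exposed 48 h to chemical in 0.1% DMSO; cortisol in medium quantified by HPLC-MS/MS; bidirectional fit vs DMSO baseline, concentrations not MTT-filtered for MTC.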

Experiment [17] is described as follows: CEETOX_H295R_CORTIC_noMTC: CeeTox H295R High-throughput Steroidogenesis Assay for Corticosterone (CORTIC), maximum tolerated concentration (MTC) filtered results only (AID 2283917; active = hit-call score of the fitted dose curve at least 0.9, where 1 is the maximum; inactive = score below 0.9). As to conditions: actives raise or lower the signal. In short, it runs like this: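 Corticosterone secreted into the medium was measured by reverse-phase C18 HPLC with tandem MS after MTBE extraction. Cells (H295R) had 48 h forskolin (10 uM) stimulation before 48 h chemical exposure; gain or loss of signal was fitted relative to DMSO.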

Experiment [18] can be described thus: CEETOX_H295R_DOC_noMTC: CeeTox H295R High-throughput Steroidogenesis Assay for DOC, maximum tolerated concentration (MTC) filtered results only (AID 2283918; active = hit-call score of the fitted dose curve at least 0.9, where 1 is the maximum; inactive = score below 0.9). Conditions: actives raise or lower the signal. The essentials: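 H295R cells prestimulated 48 h with 10 uM forskolin, then exposed 48 h to chemical in 0.1% DMSO. 11-Deoxycorticosterone in medium measured by MTBE extraction and HPLC-MS/MS; bidirectional fit vs DMSO, no MTC filter.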

Results filed as inconclusive are left out. Activity calls are given as the source filed them. Rule for the calls, unless noted: active = hit-call score of the fitted dose curve at least 0.9, where 1 is the maximum; inconclusive = response in the unintended direction; inactive = score below 0.9.

Chain of zebrafish Thyroid Hormone Receptor beta (TRb), thrb (gene 30607) (Q9PVE4 whole entry, looked up, the tested form may be a part): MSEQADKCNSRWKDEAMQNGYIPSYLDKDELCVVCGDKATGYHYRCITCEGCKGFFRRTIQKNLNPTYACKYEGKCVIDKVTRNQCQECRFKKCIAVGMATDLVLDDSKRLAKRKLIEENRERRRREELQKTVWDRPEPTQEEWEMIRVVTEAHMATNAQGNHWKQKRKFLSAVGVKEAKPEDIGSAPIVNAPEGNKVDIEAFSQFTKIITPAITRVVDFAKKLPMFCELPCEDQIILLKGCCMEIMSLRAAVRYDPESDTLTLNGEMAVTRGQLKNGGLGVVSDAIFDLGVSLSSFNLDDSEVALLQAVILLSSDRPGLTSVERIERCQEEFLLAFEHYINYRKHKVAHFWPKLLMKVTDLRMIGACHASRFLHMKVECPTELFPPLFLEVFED
Chain of Peroxisome proliferator-activated receptor gamma (Homo sapiens) (P37231 whole entry, looked up, the tested form may be a part): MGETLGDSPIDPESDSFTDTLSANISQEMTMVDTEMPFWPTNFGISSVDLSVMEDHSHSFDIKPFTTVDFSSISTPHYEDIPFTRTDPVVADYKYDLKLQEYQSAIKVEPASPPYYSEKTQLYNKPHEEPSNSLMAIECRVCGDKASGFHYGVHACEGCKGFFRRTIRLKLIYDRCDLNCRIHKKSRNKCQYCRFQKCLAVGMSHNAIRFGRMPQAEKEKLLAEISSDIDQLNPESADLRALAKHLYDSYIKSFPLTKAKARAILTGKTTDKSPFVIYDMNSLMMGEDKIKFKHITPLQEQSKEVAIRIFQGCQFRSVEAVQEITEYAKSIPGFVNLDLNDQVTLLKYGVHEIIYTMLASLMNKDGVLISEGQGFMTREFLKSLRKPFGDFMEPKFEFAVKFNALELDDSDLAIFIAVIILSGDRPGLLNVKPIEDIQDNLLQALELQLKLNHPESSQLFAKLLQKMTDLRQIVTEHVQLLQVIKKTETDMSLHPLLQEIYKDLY
Chain of Nuclear receptor subfamily 1 group I member 2 (Mus musculus) (O54915 whole entry, looked up, the tested form may be a part): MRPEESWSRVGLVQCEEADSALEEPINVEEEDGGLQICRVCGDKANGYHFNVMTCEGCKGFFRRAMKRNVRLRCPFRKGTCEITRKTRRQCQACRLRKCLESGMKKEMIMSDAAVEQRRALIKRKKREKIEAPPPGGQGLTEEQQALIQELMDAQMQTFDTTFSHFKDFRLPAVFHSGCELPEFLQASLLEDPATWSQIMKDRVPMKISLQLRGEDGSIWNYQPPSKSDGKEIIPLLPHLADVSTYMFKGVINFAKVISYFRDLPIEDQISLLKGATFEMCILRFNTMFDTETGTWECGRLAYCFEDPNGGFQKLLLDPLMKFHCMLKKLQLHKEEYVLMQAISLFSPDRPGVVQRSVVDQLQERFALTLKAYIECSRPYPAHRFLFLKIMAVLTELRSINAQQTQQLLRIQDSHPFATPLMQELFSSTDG
Chain of human Thyroid hormone Receptor alpha (TRa), THRA (gene 7067) (P10827 whole entry, looked up, the tested form may be a part): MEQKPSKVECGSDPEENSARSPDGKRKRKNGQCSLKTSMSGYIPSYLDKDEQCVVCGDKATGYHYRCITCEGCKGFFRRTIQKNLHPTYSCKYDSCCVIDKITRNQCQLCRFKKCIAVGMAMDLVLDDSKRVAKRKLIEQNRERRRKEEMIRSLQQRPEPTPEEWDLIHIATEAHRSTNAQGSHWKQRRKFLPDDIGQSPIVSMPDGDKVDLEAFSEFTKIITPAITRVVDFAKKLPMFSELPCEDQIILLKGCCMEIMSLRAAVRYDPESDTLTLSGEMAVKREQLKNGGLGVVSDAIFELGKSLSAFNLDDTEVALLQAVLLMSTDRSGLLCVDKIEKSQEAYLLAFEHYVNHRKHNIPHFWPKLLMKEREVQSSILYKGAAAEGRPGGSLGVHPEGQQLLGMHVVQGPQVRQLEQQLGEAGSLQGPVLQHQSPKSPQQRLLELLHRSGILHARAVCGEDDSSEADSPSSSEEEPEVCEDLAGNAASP

`Cc1ccc(C)c(C)c1`: the outcome in experiment [1] was inactive.

Turning to `Oc1ccc2ccccc2c1N=Nc1ccccc1`, the result in [2] and in [1] was inactive.

Turning to `CCCCC(CC)COC(=O)CC(C(=O)OCC(CC)CCCC)S(=O)(=O)O` (configuration not stated), the result in experiment [2] and in [1] was inactive.

`FC(F)(F)C(F)(F)C(F)(F)C(F)(F)C(F)(F)C(F)(F)CCI`: the result in [2] and in [1] was inactive.

`CCCc1cc(=O)[nH]c(=S)[nH]1`: the compound was classed as inactive in [3], in experiment [4], in [5], in experiment [6], in experiment [7] and in experiment [8]. The result in experiment [9] and in [10] was inactive.

In the case of `COc1ccc(S(=O)(=O)N2C(=O)[C@@](c3ccccc3OC)(N3C[C@H](O)C[C@H]3C(=O)N(C)C)c3cc(Cl)ccc32)c(OC)c1`, the outcome in experiment [2] and in [1] was inactive.

In the case of `Nc1ccccc1N`, the outcome in [2] and in experiment [1] was inactive.

`CC(C)(C)c1cc(O)c(C(C)(C)C)cc1O`: the values for the AC50 in experiment [3] and in experiment [4] were 42.7 µM (active) and 57.5 µM (active), respectively. Besides, the call in experiment [11], in experiment [6], in experiment [12], in experiment [8], in experiment [10] and in experiment [2] was inactive. Besides, the result in experiment [1] was inactive.

With `Cc1oc(-c2ccccc2)nc1CCOc1cccc2c1ccn2CCC(=O)O`, the result in [1], in [14], in [15], in experiment [16] and in experiment [17] was inactive. Further, the AC50 in experiment [13] is 9.6 µM (active); in experiment [18], 6.44 µM (active).

Regarding `O=c1c(O)c(-c2ccc(O)c(O)c2)oc2cc(O)cc(O)c12`, the result in experiment [2] and in experiment [1] was inactive.

As a reminder, the AC50 is the concentration at which the activity in the assay is half-maximal.
